Drawing on PubChem BioAssay (NCI), this text covers growth for seven compounds.

About 83,000 compounds went through this panel and 20% of them were active in at least one assay; those are over-represented in the sample as a whole.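 The endpoint reported here, percent growth, reads 100 for growth as untreated, 0 for no net growth and -100 for all cells dead.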 A number with no mark means an inactive call. Calls of active or inactive are those of the source. The calls were made as follows: active = growth percent below 10; inactive = the rest.

Among the test systems are NCI-H23 lung; NCI-H226 lung; NCI-H322M lung; HOP-62 NSCLC; NCI-H460 lung; HOP-92 NSCLC; NCI-H522 lung; A549/ATCC NSCLC; 786-0 renal; COLO 205 colon; DU-145 prostate; K-562 leukemia; MALME-3M melanoma; MDA-MB-231 breast; RXF 393 renal; SF-268 CNS; SF-295 CNS; SF-539 CNS; UACC-257 melanoma; M14 melanoma.
What all share (test): NCI-60 one-dose screen, 48 h (100 = growth as untreated, 0 = no growth, -100 = all killed)
Holding throughout (settings): 10 µM unless noted

In the case of `N#CC[C@H](C1CCCC1)n1cc(-c2ncnc3[nH]ccc23)cn1`, the growth with NCI-H23 lung is 71.5%; with NCI-H226 lung, 33.7%; with NCI-H322M lung, 76.2%; in the experiment with HOP-62 NSCLC, 45.1%; in the experiment on NCI-H460 lung, 54.7%; in the experiment on HOP-92 NSCLC, 41.5%. Also, the growth in the experiment with NCI-H522 lung is 37.9%; with A549/ATCC NSCLC it was 43.8%; in the experiment with 786-0 renal it was 54.7%; with COLO 205 colon, 37%; in the experiment on DU-145 prostate, 62.8%; in the experiment on K-562 leukemia, 70.4%. For the same compound, the growth in the experiment with MALME-3M melanoma was 97%; with MDA-MB-231 breast, 60.4%; with RXF 393 renal, 15.9%; in the experiment on SF-268 CNS, 59.8%; in the experiment on SF-295 CNS, 76.6%; with SF-539 CNS, 67.4%. For the same compound, the growth with UACC-257 melanoma was 78.9%; with M14 melanoma, 77.9%.

For `CCN(CCCOc1ccc2c(Nc3cc(CC(=O)Nc4cccc(F)c4)[nH]n3)ncnc2c1)CCOP(=O)(O)O`, the growth with NCI-H23 lung is 73.4%; in the experiment with NCI-H226 lung, 93.8%; with NCI-H322M lung it was 68.5%; in the experiment with HOP-62 NSCLC it was 56.7%; in the experiment on NCI-H460 lung it was 45%; in the experiment on HOP-92 NSCLC, 87.6%. Also, the growth with NCI-H522 lung is 44%; in the experiment on A549/ATCC NSCLC it was 44.1%; with 786-0 renal it was 86.5%; in the experiment with COLO 205 colon, -7.95% (active); with DU-145 prostate, 88.5%; in the experiment with K-562 leukemia it was 48.4%. The growth is 31.9% with MALME-3M melanoma; 79.5% with MDA-MB-231 breast; 96.7% with RXF 393 renal; 76% in the experiment on SF-268 CNS; 73.5% in the experiment with SF-295 CNS; 48.8% in the experiment on SF-539 CNS. Besides, the growth was 49.9% in the experiment on UACC-257 melanoma and 45.1% in the experiment on M14 melanoma.

Take `Cc1cc(N(CCNc2ccnc3cc(Cl)ccc23)Cc2cccs2)nc(Cl)n1`: the growth is 0.24% (active) in the experiment on NCI-H23 lung; -30.2% (active) with NCI-H226 lung; -24.7% (active) in the experiment on NCI-H322M lung; -29.4% (active) in the experiment with HOP-62 NSCLC; -10.7% (active) in the experiment on NCI-H460 lung; -27.9% (active) in the experiment on HOP-92 NSCLC. The growth in the experiment with NCI-H522 lung is -49.1% (active); with A549/ATCC NSCLC it was 15.8%; with 786-0 renal, -97.6% (active); in the experiment on COLO 205 colon, -75.3% (active); in the experiment on DU-145 prostate, 23.9%; in the experiment on K-562 leukemia, -50.9% (active). Besides, the growth in the experiment on MALME-3M melanoma is -29.4% (active); with MDA-MB-231 breast it was -35.7% (active); in the experiment on RXF 393 renal, -63.3% (active); with SF-268 CNS, 19.3%; in the experiment on SF-295 CNS, -44.6% (active); in the experiment on SF-539 CNS, -92.2% (active). In addition, in the experiment on M14 melanoma, the growth was -67.3% (active).

Turning to `Clc1ccc(/C=C/c2cc(N3CCOCC3)c3cc(Cl)c(Cl)cc3n2)cc1`, the growth is 100% with NCI-H23 lung; 85.5% in the experiment with NCI-H226 lung; 94.3% in the experiment with NCI-H322M lung; 122% with HOP-62 NSCLC; 95% with NCI-H460 lung; 96.6% with HOP-92 NSCLC. The growth in the experiment with NCI-H522 lung is -43.7% (active); in the experiment with A549/ATCC NSCLC it was 79.9%; in the experiment on 786-0 renal it was -11% (active); in the experiment with COLO 205 colon, 98.1%; with DU-145 prostate it was 60.2%; with K-562 leukemia, 86.3%. Further, the growth in the experiment with MALME-3M melanoma is 56%; in the experiment on MDA-MB-231 breast it was 59.3%; in the experiment with RXF 393 renal it was 81.1%; in the experiment with SF-268 CNS, 58%; in the experiment with SF-295 CNS, 95.9%; in the experiment with SF-539 CNS, 62.3%. Further, the growth in the experiment on M14 melanoma is 98.5%.

Take `CCNC(=O)Nc1nc2ccc(Oc3ccnc(C(=O)NC)c3)cc2s1`: the growth is 90.1% in the experiment with NCI-H23 lung; 84.5% with NCI-H226 lung; 102% in the experiment on NCI-H322M lung; 76.1% in the experiment with HOP-62 NSCLC; 73.4% with NCI-H460 lung; 70.6% in the experiment on HOP-92 NSCLC. Also, the growth in the experiment with NCI-H522 lung was 56.6%; with A549/ATCC NSCLC, 62.4%; with 786-0 renal, 88.3%; in the experiment on COLO 205 colon, 56.1%; in the experiment with DU-145 prostate, 103%; in the experiment with K-562 leukemia it was 8.24% (active). Also, the growth with MALME-3M melanoma was 67.3%; in the experiment with MDA-MB-231 breast it was 73%; with RXF 393 renal it was 103%; in the experiment on SF-268 CNS it was 92.8%; in the experiment with SF-295 CNS, 70.5%; in the experiment with SF-539 CNS it was 77.6%. In addition, the growth with UACC-257 melanoma was 87.1%; with M14 melanoma, 40.7%.

For the compound `C[C@@H]1COCCN1c1cc(C2([S@](C)(=N)=O)CC2)nc(-c2ccnc3[nH]ccc23)n1`, the growth in the experiment on NCI-H23 lung is -1.16% (active); in the experiment on NCI-H226 lung it was 39.5%; with NCI-H322M lung, 3.93% (active); with HOP-62 NSCLC, 8.86% (active); in the experiment with NCI-H460 lung it was 9.37% (active); with HOP-92 NSCLC it was 23%. The growth was 30.9% in the experiment with NCI-H522 lung; 8.97% (active) in the experiment on A549/ATCC NSCLC; 2.08% (active) in the experiment on 786-0 renal; 42.3% in the experiment with COLO 205 colon; 17.5% in the experiment on DU-145 prostate; 10.8% with K-562 leukemia. The growth in the experiment on MALME-3M melanoma was 43.1%; with MDA-MB-231 breast, 48%; in the experiment with RXF 393 renal, -28.4% (active); in the experiment with SF-268 CNS it was 43.5%; in the experiment with SF-295 CNS, 19%; in the experiment on SF-539 CNS it was 1.29% (active). Also, the figures for the growth with UACC-257 melanoma and with M14 melanoma were 52.8% and 10.6%, respectively.

As to `O=C(COc1cccc(/C=C2\Cc3ccc(Cl)cc3C2=O)c1)Nc1nccs1`, the growth with NCI-H23 lung is 78.5%; with NCI-H226 lung, 86.1%; in the experiment on NCI-H322M lung, 96.9%; in the experiment on HOP-62 NSCLC, 96.5%; with NCI-H460 lung, 89.2%; in the experiment with HOP-92 NSCLC, 77.2%. For the same compound, the growth in the experiment with NCI-H522 lung was 2.66% (active); with A549/ATCC NSCLC, 88.7%; in the experiment on 786-0 renal it was 98.5%; in the experiment with COLO 205 colon, 113%; in the experiment with DU-145 prostate, 108%; in the experiment with K-562 leukemia it was 89.5%. Further, the growth in the experiment with MALME-3M melanoma is 116%; in the experiment with MDA-MB-231 breast, 71.7%; in the experiment with RXF 393 renal it was 107%; with SF-268 CNS, 108%; with SF-295 CNS, 119%; in the experiment on SF-539 CNS it was 79.9%. Also, the growth in the experiment with UACC-257 melanoma was 110%; with M14 melanoma, 107%.
